From PubChem
Rows were chosen to be rich in hits. Some 3.7% of all compounds tested hit in one or more screens of this group.
esBAF inh = inhibitors of esBAF chromatin remodeling in mouse ES cells | Bmi1-luciferase knock-in reporter, 24 h; 100% = twice the neutral-well signal | reporter increase, % at 12.5 µM | 2% of 350,000 active; in the data active means activation above about 40%; inconclusive means no clear call, values can overlap the other calls;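 further: 0% = median of the plate's neutral control wells and 100% = double that signal; a rise in the Bmi1 reporter signal indicates esBAF inhibition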
Ecoli rRNA inh = inhibits bacterial ribosomal RNA function over humanized ribosomes | E. coli WT GFP vs humanized-ribosome RFP mutants, fluorescence, 24 h; hits give low values; DMSO median 0, no signal -100 | GFP signal change (wild-type ribosome), % (no concentration beside the values) | 1.6% of 350,000 active;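 active means significant combined selectivity score with lowered wild-type GFP, culture density cut under 30%, mutant RFP and density less affected; inactive means any of these conditions unmet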
MITF TRPM1 HTS = activators of MITF-driven TRPM1 promoter activity in SK-MEL-5 cells; AID 588334; SK-MEL-5 TRPM1-promoter luciferase, 24 h; % of positive control, neutral wells = 0; activation, % at 12.5 µM; 0.75% of 300,000 active;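 active means mean activation of at least 80% with every replicate also reaching 80%; inconclusive means mean reaches 80% but some replicate falls short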;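 further: 0% = neutral control wells and 100% = parthenolide positive control wells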
MLL AF4-AF9 inh = MLL-AF4/AF9 protein interaction inhibition; AlphaScreen, biotin-AF4 peptide binding to FLAG-AF9; 0.47% of 350,000 active; inhibition, % at 10 µM; AID 651704; P42568;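 active means every replicate reaching a set inhibition limit, whatever the replicate mean, cut at about 25% in these data; inconclusive means mean inhibition reaches that limit but some replicates miss it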;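 further: 0% = plate neutral control median and 100% = total signal loss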
Target sequence (P42568 whole entry, looked up): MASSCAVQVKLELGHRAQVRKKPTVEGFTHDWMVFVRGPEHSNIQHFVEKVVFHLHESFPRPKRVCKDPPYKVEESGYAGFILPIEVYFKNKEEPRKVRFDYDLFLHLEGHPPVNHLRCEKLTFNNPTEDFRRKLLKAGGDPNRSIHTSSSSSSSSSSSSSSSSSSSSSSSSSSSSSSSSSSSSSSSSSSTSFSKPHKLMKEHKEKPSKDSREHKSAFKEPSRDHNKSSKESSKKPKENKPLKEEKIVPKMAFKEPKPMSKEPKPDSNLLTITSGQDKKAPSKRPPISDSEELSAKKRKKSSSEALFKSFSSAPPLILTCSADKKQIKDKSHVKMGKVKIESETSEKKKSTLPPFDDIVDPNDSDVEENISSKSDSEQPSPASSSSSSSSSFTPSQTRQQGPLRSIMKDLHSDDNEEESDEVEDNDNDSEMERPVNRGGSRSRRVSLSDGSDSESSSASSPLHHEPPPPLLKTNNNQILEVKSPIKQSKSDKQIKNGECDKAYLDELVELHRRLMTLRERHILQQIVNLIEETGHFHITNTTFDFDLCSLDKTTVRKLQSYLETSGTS
Wnt act = activators of Wnt/beta-catenin signaling; Wnt/beta-catenin reporter cell assay, activator, plate reader; activation, % at 9.35 µM; 1.2% of 300,000 active; in the data active means activation above about 30%, passing the limit was not always enough; inconclusive means no clear call, values can overlap the other calls;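 further: 0% = neutral control wells and 100% = positive control wells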
Active calls of the source: *; ? = inconclusive; . = not tested or not shown.

SMILES	esBAF inh	Ecoli rRNA inh	MITF TRPM1 HTS	MLL AF4-AF9 inh	Wnt act
Nc1nc2ccccc2cc1-c1cccs1	?	-13	90*	-3	20
NC(=O)c1c(NC(=O)c2ccncc2)sc2c1CCCC2	.	-6	24	2	-1
COc1cc(/C=N/Nc2ccccn2)ccc1O	.	9	29	9	37*
Cc1ccc(-c2nnc(Cc3ccc([N+](=O)[O-])cc3)o2)cc1	-5	7	94*	4	?
O=C(O)CCC(=O)Nc1ccccc1C(=O)NCCc1ccccc1	.	.	28	-2	20
c1ccc(CSc2nnc(Cc3ccccn3)o2)cc1	23	.	.	.	-2
C[C@H]1CN([C@@H](C)CO)C(=O)Cc2cc(N(C)C)ccc2O[C@H]1CN(C)Cc1ccc(-c2ccccc2)cc1	-4	-12	.	44*	.
CC(=O)n1c2c(c3ccccc31)OC(N)=C(C#N)C2c1ccc(C(C)C)cc1 (stereo not given)	29	-15*	-4	-2	10
COc1ccc2[nH]c(=O)c(CNc3ccccc3)cc2c1	85*	.	17	.	28
Nc1c(C(=O)c2ccc(Br)s2)oc2ccccc12	74*	.	30	.	35*
O=C(NC(=S)N1CCc2ccccc21)c1ccc(Br)o1	.	-42*	4	2	4
CN(C)c1nc(N)nc(-c2nc3ccccc3s2)n1	.	10	11	5	31*
CC1CCCCC1NC(=S)Nc1cccc(S(=O)(=O)N(C)C)c1 (stereo not given)	.	-28	-2	3	-2
FC(F)(F)c1cccc(-c2cc3nc(NC4CCCCC4)ccn3n2)c1	43*	-10	.	-2	-2
O=C(Nc1ccc(Br)cc1)NC1CCCCCCC1	.	-29	?	0	47*
CC(=O)c1cccc(NC(=O)CSc2nc(C3CC3)nc3ccccc23)c1	5	4	-1	-6	17
N#Cc1ccccc1OCC(=O)Nc1cccc(S(=O)(=O)N2CCCC2)c1	8	-9	13	1	1
COc1ccc(C(=O)COC(=O)/C=C/c2ccccc2[N+](=O)[O-])cc1	-5	-13	13	1	0
Cc1ccc(NS(=O)(=O)c2ccc3[nH]c(=O)sc3c2)cc1	-2	-52	-1	-2	-2
Cc1c(NC(=O)COC(=O)C2(c3ccccc3F)CCCC2)c(=O)n(-c2ccccc2)n1C	.	.	-6	-2	-11
Fc1ccccc1-c1nc(-c2ccncc2)no1	?	0	.	-2	55*
O=Cc1ccc(-n2cncn2)cc1	.	0	9	-1	-7
COC(=O)c1nnn(-c2nonc2N)c1CN1CCCC1	0	11	3	-1	1
COc1ccc(-c2cc(C(=O)NC3CCCCC3)no2)cc1OC	1	8	7	0	-4
COC(=O)c1sc2nc(C)c([N+](=O)[O-])c(C)c2c1N	9	-8	-4	3	4
SMILES	esBAF inh	Ecoli rRNA inh	MITF TRPM1 HTS	MLL AF4-AF9 inh	Wnt act
CC1CCN(C(=O)CSc2nc3ccccc3s2)CC1	33	.	38	.	42*
c1cc(-c2cc3cc4c(cc3cn2)OCO4)cs1	77*	6	?	-6	50*
COc1ccc(NC(=O)C2Cc3c(-c4ccccc4)ccnc3O2)cc1OC (stereo not given)	-5	.	.	.	.
S=C(Nc1ccccc1Cl)N1CCC(c2ccccc2)C1 (stereo not given)	.	9	39	1	16
CCOc1ccccc1N1CCN(S(=O)(=O)c2cccs2)CC1	-6	-24*	4	5	-2
O=c1c2ccccc2nc(COc2ccccc2)n1/N=C/c1ccc(O)cc1O	.	-31*	2	6	-2
Cc1cc(NC(=O)c2noc3c2CCc2ccccc2-3)no1	40	-4	25	1	10
O=C(Nc1cccc(O)c1)c1cc(-c2ccc3c(c2)OCO3)on1	-66	-2	-45	0	4
CC1(C)Cc2ccccc2C(CSc2ccccc2C(=O)O)=N1	8	-25*	1	11	-2
CCOc1cccc(NC(=O)/C(C#N)=C/c2cccnc2)c1	.	1	-2	-1	1
O=C1C=CN(Cc2ccccc2)C(c2ccccc2)C1 (stereo not given)	-4	.	1	.	-4
C[C@@H]1CN([C@@H](C)CO)C(=O)CCCn2cc(nn2)CO[C@H]1CN(C)C(=O)Nc1ccccc1	-1	-1	.	-2	-3
O=C1OC(c2ccccc2)Cc2cc(C(=O)N3CCN(c4ccc(F)cc4)CC3)ccc21 (stereo not given)	.	-29*	3	1	1
